According to the supplement of paper PMC3334620:
In all, about 33,000 sequences were measured (“E-score (-0.5 to 0.5)”: median about -0.035, highest 2% from about 0.35 on). Only a selection was taken, and the highest values are over-represented in it overall.

target: T1, Pdr3 (UniProt P33200); test: PBM E-score (8-mer binding enrichment) (E-score (-0.5 to 0.5)); higher = stronger / more preferred TF binding; conditions: protein concentration: 200 nM; construct: GST-full length
T1 sequence: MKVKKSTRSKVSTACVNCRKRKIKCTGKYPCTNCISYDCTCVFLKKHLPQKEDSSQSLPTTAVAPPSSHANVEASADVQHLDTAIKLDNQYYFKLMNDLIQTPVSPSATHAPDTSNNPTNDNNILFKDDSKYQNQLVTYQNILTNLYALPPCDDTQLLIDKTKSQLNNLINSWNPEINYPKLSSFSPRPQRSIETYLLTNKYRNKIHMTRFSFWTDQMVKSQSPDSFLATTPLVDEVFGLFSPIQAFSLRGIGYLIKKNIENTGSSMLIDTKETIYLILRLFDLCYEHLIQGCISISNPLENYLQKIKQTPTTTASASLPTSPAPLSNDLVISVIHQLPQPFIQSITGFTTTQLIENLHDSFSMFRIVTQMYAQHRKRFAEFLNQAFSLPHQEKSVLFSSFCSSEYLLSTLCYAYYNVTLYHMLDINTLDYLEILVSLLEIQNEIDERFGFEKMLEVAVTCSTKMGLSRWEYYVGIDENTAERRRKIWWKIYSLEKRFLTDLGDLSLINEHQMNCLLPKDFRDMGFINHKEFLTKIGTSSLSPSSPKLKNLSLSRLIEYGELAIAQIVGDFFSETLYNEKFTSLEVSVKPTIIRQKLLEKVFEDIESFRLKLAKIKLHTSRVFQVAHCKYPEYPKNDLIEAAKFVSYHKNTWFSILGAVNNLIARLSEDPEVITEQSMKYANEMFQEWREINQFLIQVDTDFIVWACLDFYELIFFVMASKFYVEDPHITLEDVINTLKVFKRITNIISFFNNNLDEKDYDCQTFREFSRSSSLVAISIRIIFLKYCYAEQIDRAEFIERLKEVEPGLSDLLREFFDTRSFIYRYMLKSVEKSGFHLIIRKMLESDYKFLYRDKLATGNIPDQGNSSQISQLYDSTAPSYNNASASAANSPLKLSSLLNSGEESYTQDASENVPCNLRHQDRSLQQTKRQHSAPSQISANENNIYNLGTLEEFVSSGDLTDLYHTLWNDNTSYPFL
Procedure: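 Universal 'all 10-mer' protein binding microarrays (Agilent AMADID 015681) probed with GST-tagged S. cerevisiae TFs (full-length or DBD) made by in vitro transcription/translation (PURExpress), about 100-200 nM. Bound TF was detected with fluorescent anti-GST. Each ungapped 8-mer (which stands for itself and its reverse complement) is scored by the PBM enrichment score (E-score), a modified Wilcoxon-Mann-Whitney statistic from -0.5 to +0.5, computed with the Universal PBM Analysis Suite. Scale: above 0.35 generally sequence-specific binding.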

Sequence	PBM E-score
GCTCCGAA	0.361
GCTTCCTA	-0.205
GCGCGCGA	0.308
CACTAGCG	-0.0368
GTTACCCA	-0.159
ACGGAGCG	0.337
CATGAGTA	-0.168
ATACGGAT	0.241
CCCGGGAC	0.451
CAAATTGC	0.0819
AGGAACAG	-0.195
AGGGCCTG	-0.195
GCACGGAA	0.451
TCGGATCA	0.303
ACTCCCGG	0.356
TCTCGGCA	0.217
AGGGCGGA	0.285
CCTTGTGA	-0.0319
AAGGGGAG	-0.118
GCACGGCC	0.21
ACCCGGGA	0.448
CCCCGGAC	0.33
TTCAGAAA	-0.195
CGGTCTTC	0.123
CGACCGGC	0.161

Sequence	PBM E-score
AACGGTAT	-0.0131
AGTCAAAA	-0.104
GACGGAAC	0.475
CCGATCCA	0.155
AAGCCGGA	0.392
ATCCGGCC	0.403
AGATCACC	0.0531
GTGCCTAA	-0.288
CCGGAGAA	0.385
ATCCTATC	0.0308
ACACTTCC	0.184
CAGGGCAA	0.0442
CTTTTTTA	-0.0672
CAGCGGCG	0.154
CCCATCCA	0.00501
CCCATGGA	-0.0126
CCTCCGCA	0.00168
CGGAGCGC	0.266
GGTTCGGA	0.34
GCGCACGA	0.0416
CATCCGCC	0.345
AAGCGGAT	0.309
CATTTCCG	0.411
TAATCGGA	0.324
TGGAATAA	-0.00691

Sequence	PBM E-score
CTCCGGAG	0.476
CCCCCGAG	-0.0658
ACCGCGGG	0.472
GCAACGTA	-0.192
CCCGGGAG	0.397
TTACCGAA	0.105
CCAGGAAA	-0.0248
GTTCCACA	0.0178
GAGGAACC	0.0227
TCCACGAA	-0.0449
ATGAATAC	-0.0134
CCGTGGAG	0.382
ACAACGGG	0.221
GTACGGAA	0.402
CGCAAGAG	0.0334
CACCCGTC	0.215
AGCCGCGA	0.187
GTCCCCGA	0.166
GAACGCAA	0.133
CCGGCCCG	0.375
GCCGTCGA	0.104
CCGCGGTC	0.432
GCCGGACC	0.303
ACGGATAC	0.368
ACCAAGGT	-0.0204

Sequence	PBM E-score
ATTTTCCC	0.151
ACCGGGAC	0.318
AGGCAGCA	-0.0599
ATCGGAGC	0.275
CTCGGATC	0.386
CAGCCGGG	0.229
CATTAGAG	-0.234
ATCCGAAA	0.248
AAAGTTCC	0.2
GTCCGGGA	0.353
GCGGAATA	0.398
ACGGGACA	0.311
AAGGATCA	-0.14
AAATCCGC	0.196
ATCTGATA	-0.18
CTATGGCC	-0.124
AGACCGGA	0.254
TGTCGTAA	-0.113
CCCGCCGA	0.305
CAGGACCG	-0.0353
ACTGCCCG	0.179
ATTGGGCA	-0.131
CCTCCGCC	0.169
ACCACGGC	0.135
AGGAAAAC	0.0846

Sequence	PBM E-score
ACATCTCG	-0.111
GAGGAACA	0.147
AGTCCGAG	0.281
AGTGGCGC	0.153
CCATTCCC	0.101
TCGATAGA	-0.125
CGCCTGGC	-0.0374
CCGGGTCA	0.349
AACGGAGG	0.185
CCTAGATC	-0.201
AGCCCCGG	0.303
CGGGGAAC	0.258
TCCGGTAA	0.307
ATGCAGCA	0.00559
GCCTCACA	-0.114
AACGGTCA	0.146
ACCTTAGT	-0.174
CCCGGAGA	0.387
AGCCGTAT	0.0899
CAGAACCG	0.116
ACCGGATG	0.249
AATCCGCC	0.17
CGTCCGGA	0.433
CGCCGGAA	0.45
CAGGATCC	0.0521

Sequence	PBM E-score
CGGGATTC	0.382
ATCCGCAG	0.316
CGGAACGC	0.466
TGGAACAA	-0.0164
TATCCTGA	-0.107
GCCCCGGA	0.41
CCGGAACG	0.475
AGGCCGGC	0.291
TCCGCCGA	0.376
CTACTTGA	-0.238
AGCAAAAG	-0.336
AGTTCCTA	0.0135
GAGGCTGA	-0.305
GGGAAGAA	-0.0436
CGGATCCG	0.489
GCTACTAC	0.146
CGGATACC	0.31
ATTCCCGG	0.393
GCGGGCAC	0.216
GCAGGGAA	0.0453
AATGTTAT	0.00821
CTAGGAAG	-0.214
AACGTGAT	-0.0792
AGACTACT	-0.173
CGAGGTAA	0.0804

Sequence	PBM E-score
CGGATTCA	0.179
AGAGATCG	-0.137
AATCGTCA	-0.112
TCCAAGGA	-0.00825
ATGCTACA	-0.24
CGGCCGGA	0.396
CGGATCAA	0.356
CCGGGGAC	0.234
CAGCGGAG	0.274
GTCAGAAC	-0.132
GATCGCCC	0.00089
CCCACGGC	0.0935
CGTATTTA	0.164
ATGCAAGC	-0.0447
GCTCCGGA	0.461
CCATGGAA	0.156
CCCGGCAC	0.154
AATCCCGA	0.358
CCAGAAGG	-0.0321
CGCGGTAC	0.367
TCGTACGA	-0.293
GGAACTAA	0.296
